tested on: Plasmodium falciparum; assay: GSK_TCMDC: Inhibition of Plasmodium falciparum 3D7 in whole red blood cells, using parasite LDH activity as an index of growth. Test compounds present at 2uM; type: functional

Point of comparison: `COc1ccc(C2CCN(CCCCNC(=O)c3ccc(NC(=O)c4ccc(Cl)cc4)cc3)CC2)c(OC)c1.Cl`, Inhibition 100%. Against it:
- CCOC(=O)C(=O)N1c2ccc(OCC)cc2-c2c(ssc2=S)C1(C)C — lower, 99%
- O=C(Nc1ccc([N+](=O)[O-])cc1Br)c1cc2ccccc2nc1Cl — lower, 97%
- COc1ccccc1N1CCN(CCCCN(C(=O)Nc2cccc(Cl)c2)C(=O)Nc2cccc(Cl)c2)CC1.Cl — the same, 100%
- CCN(CC)Cc1cc(NC(=O)c2ccccc2O)ccc1Oc1ccc(Cl)cc1.Cl — lower, 98%
- Cc1cc(F)ccc1C1CCN(CCCCNC(=O)c2ccc(NC(=O)c3ccc(Cl)cc3)cc2)CC1 — the same, 100%
- COc1ccc(-c2cccc(NC(=O)c3cccc(F)c3)c2)cc1CN1CCCN(C)CC1.O=C(O)C(F)(F)F — the same, 100%
- COc1ccc(-n2cc(C(=O)c3cc(Br)ccc3O)cc(C#N)c2=O)cc1Cl — lower, 99%
- COc1ccccc1C(=O)Nc1cccc(N2CCC(NCc3ccc(-n4cccn4)cc3)CC2)c1 — lower, 86%
- CNC(=O)Cc1ccc(C(=O)Nc2cccc(-c3csc(-c4nc5ccccc5[nH]4)c3)c2)cc1 — lower, 95%
- NC(=O)C1CCN(Cc2ccc(-c3cccc(-c4nc5cc(F)ccc5[nH]4)c3)cc2)CC1.O=C(O)C(F)(F)F — lower, 90%
- CS(=O)(=O)c1ccc(CCNCc2ccc(-c3ccc(CN(C(=O)C4CCCC4)C4CCN(Cc5ccccc5)CC4)cc3)nc2)cc1.O=C(O)C(F)(F)F — lower, 91%
- COc1ccc(-c2ccc(NC(=O)c3ccccc3)cc2)cc1CN1CCCN(C)CC1.O=C(O)C(F)(F)F — lower, 92%
- COc1ccc(CN2CCC(CNCC(c3ccccc3)c3ccccc3)CC2)cc1.O=C(O)C(F)(F)F — the same, 100%
- O=C(NCC1CC1)C1CCN(C(c2ccccc2)c2nc3ccccc3s2)CC1 (stereo not drawn) — lower, 92%
- CCN(CCCN1CCCCC1)c1cc(C)nc(Nc2ccc(C(F)(F)F)cc2)n1.O=C(O)C(F)(F)F — the same, 100%
- O=C(Nc1cccc(CN2CCCN(Cc3ccsc3)CC2)c1)c1ccc(Cl)c(Cl)c1.O=C(O)C(F)(F)F — lower, 98%
- CN(C)CCOc1ccc2c(c1)OC(C)(C)C=C2c1cccc2ccccc12.Cl — lower, 95%
- CCCNC(=O)C1Cc2c([nH]c3ccc(Br)cc23)C2(CCN(CCc3ccccc3)CC2)N1 (stereo not drawn) — lower, 99%
- O=C(O)C(F)(F)F.OC1CCCN(Cc2ccc(-c3ccc(-c4nc5cc(F)ccc5[nH]4)s3)cc2)C1 (stereo not drawn) — the same, 100%
- CC(=O)Nc1cccc(Nc2nccc(-c3c(-c4cccc(NC(=O)c5c(F)cccc5F)c4)nn4ncccc34)n2)c1 — lower, 96%
- COc1ccc(CNCc2cccc(-c3cccc(-c4nc5cc(C(F)(F)F)ccc5[nH]4)c3)c2)cc1.O=C(O)C(F)(F)F — the same, 100%
- COc1cccc(CN2CCCC(COC(c3ccc(F)cc3)c3ccc(F)cc3)C2)c1O (stereo not drawn) — lower, 98%
- COc1ccccc1C1CCN(CCCCNC(=O)c2ccc(/C=C/c3cc(Cl)cc(Cl)c3)cc2)CC1 — lower, 96%
- CN1CCC(Oc2ccc(CN3CC[C@H](NC(=O)c4ccc(F)c(F)c4)C3)c3ccccc23)C1.O=C(O)C(F)(F)F (stereo partly drawn) — lower, 91%
- Cl.N[C@@H](CCNCc1ccc(-c2cccnc2)cc1)Cc1ccc(F)c(F)c1 — lower, 98%
- CCN(CC)CCN(Cc1ccc(-c2ccc(C(F)(F)F)cc2)cc1)C(=O)c1ccc(-c2ccc(C#N)cc2)cc1 — lower, 89%
- O=[N+]([O-])c1ccc(N/C(=N\c2ccccc2Br)NC2CCCc3ccccc32)c(O)c1 (stereo not drawn) — lower, 98%
- Clc1cc(Nc2ccnc3ccc(Br)cc23)ccc1Oc1ccc2ccccc2c1Cl — the same, 100%
- COc1ccc2[nH]c(C)cc(=NN=Cc3ccccc3F)c2c1 — the same, 100%
- CCCC(C)NC[C@@H](O)[C@H](Cc1ccccc1)NC(=O)c1cc(C2CCCC2)cc(N2CCCCS2(=O)=O)c1.Cl (stereo partly drawn) — lower, 98%
- O=C(NCc1cccc(F)c1)Nc1cccc(-c2cccc(-c3nc4ccccc4[nH]3)c2)c1 — lower, 96%
- CCC(C)(CC)C(=O)n1ncc2c3c(N)nc(N)nc3ccc21 — lower, 94%
- Cl.Oc1ccccc1CNCC12CC3CC(CC(C3)C1)C2 — lower, 98%
- CCCNC(=O)c1cncc(-c2ccc(CNCCCc3ccccc3)cc2)c1.O=C(O)C(F)(F)F — the same, 100%
- O=C(Nc1ccc2c(c1)CCNCC2)Nc1ccc2ccccc2c1.O=C(O)C(F)(F)F — lower, 84%
- COc1ccc(Cl)cc1N1CCN(CCCNC(=O)c2ccc(-c3nc4cc(Cl)c(F)cc4[nH]3)cc2)CC1 — the same, 100%
- Fc1cccc(Cl)c1-c1nc(NCCC(c2ccccc2)c2ccccc2)no1 — lower, 99%
- COc1ccc2nccc(N3CCC(NCCNCc4ccc5c(n4)NC(=O)CO5)C3)c2n1.Cl (stereo not drawn) — the same, 100%

tested on: Plasmodium falciparum; assay: GSK_TCMDC: Inhibition of Plasmodium falciparum Dd2 in whole red blood cells, using parasite LDH activity as an index of growth. Test compounds present at 2uM; type: functional

Point of comparison: `COc1ccc(Cl)cc1N1CCN(CCCNC(=O)c2ccc(-c3nc4cc(Cl)c(F)cc4[nH]3)cc2)CC1`, Inhibition 98%. Against it:
- CCOC(=O)C(=O)N1c2ccc(OCC)cc2-c2c(ssc2=S)C1(C)C — higher, 100%
- O=C(Nc1ccc([N+](=O)[O-])cc1Br)c1cc2ccccc2nc1Cl — lower, 68%
- COc1ccccc1N1CCN(CCCCN(C(=O)Nc2cccc(Cl)c2)C(=O)Nc2cccc(Cl)c2)CC1.Cl — lower, 65%
- CCN(CC)Cc1cc(NC(=O)c2ccccc2O)ccc1Oc1ccc(Cl)cc1.Cl — lower, 88%
- Cc1cc(F)ccc1C1CCN(CCCCNC(=O)c2ccc(NC(=O)c3ccc(Cl)cc3)cc2)CC1 — lower, 79%
- COc1ccc(-c2cccc(NC(=O)c3cccc(F)c3)c2)cc1CN1CCCN(C)CC1.O=C(O)C(F)(F)F — lower, 78%
- COc1ccc(C2CCN(CCCCNC(=O)c3ccc(NC(=O)c4ccc(Cl)cc4)cc3)CC2)c(OC)c1.Cl — lower, 95%
- COc1ccc(-n2cc(C(=O)c3cc(Br)ccc3O)cc(C#N)c2=O)cc1Cl — lower, 23%
- COc1ccccc1C(=O)Nc1cccc(N2CCC(NCc3ccc(-n4cccn4)cc3)CC2)c1 — lower, 30%
- CNC(=O)Cc1ccc(C(=O)Nc2cccc(-c3csc(-c4nc5ccccc5[nH]4)c3)c2)cc1 — lower, 69%
- NC(=O)C1CCN(Cc2ccc(-c3cccc(-c4nc5cc(F)ccc5[nH]4)c3)cc2)CC1.O=C(O)C(F)(F)F — lower, 3%
- CS(=O)(=O)c1ccc(CCNCc2ccc(-c3ccc(CN(C(=O)C4CCCC4)C4CCN(Cc5ccccc5)CC4)cc3)nc2)cc1.O=C(O)C(F)(F)F — lower, 20%
- COc1ccc(-c2ccc(NC(=O)c3ccccc3)cc2)cc1CN1CCCN(C)CC1.O=C(O)C(F)(F)F — lower, 17%
- COc1ccc(CN2CCC(CNCC(c3ccccc3)c3ccccc3)CC2)cc1.O=C(O)C(F)(F)F — lower, 95%
- O=C(NCC1CC1)C1CCN(C(c2ccccc2)c2nc3ccccc3s2)CC1 (stereo not drawn) — lower, 49%
- CCN(CCCN1CCCCC1)c1cc(C)nc(Nc2ccc(C(F)(F)F)cc2)n1.O=C(O)C(F)(F)F — higher, 99%
- O=C(Nc1cccc(CN2CCCN(Cc3ccsc3)CC2)c1)c1ccc(Cl)c(Cl)c1.O=C(O)C(F)(F)F — lower, 20%
- CN(C)CCOc1ccc2c(c1)OC(C)(C)C=C2c1cccc2ccccc12.Cl — lower, 48%
- CCCNC(=O)C1Cc2c([nH]c3ccc(Br)cc23)C2(CCN(CCc3ccccc3)CC2)N1 (stereo not drawn) — lower, 49%
- O=C(O)C(F)(F)F.OC1CCCN(Cc2ccc(-c3ccc(-c4nc5cc(F)ccc5[nH]4)s3)cc2)C1 (stereo not drawn) — higher, 99%
- CC(=O)Nc1cccc(Nc2nccc(-c3c(-c4cccc(NC(=O)c5c(F)cccc5F)c4)nn4ncccc34)n2)c1 — lower, 51%
- COc1ccc(CNCc2cccc(-c3cccc(-c4nc5cc(C(F)(F)F)ccc5[nH]4)c3)c2)cc1.O=C(O)C(F)(F)F — lower, 91%
- COc1cccc(CN2CCCC(COC(c3ccc(F)cc3)c3ccc(F)cc3)C2)c1O (stereo not drawn) — higher, 100%
- COc1ccccc1C1CCN(CCCCNC(=O)c2ccc(/C=C/c3cc(Cl)cc(Cl)c3)cc2)CC1 — lower, 30%
- CN1CCC(Oc2ccc(CN3CC[C@H](NC(=O)c4ccc(F)c(F)c4)C3)c3ccccc23)C1.O=C(O)C(F)(F)F (stereo partly drawn) — lower, 27%
- Cl.N[C@@H](CCNCc1ccc(-c2cccnc2)cc1)Cc1ccc(F)c(F)c1 — lower, 57%
- CCN(CC)CCN(Cc1ccc(-c2ccc(C(F)(F)F)cc2)cc1)C(=O)c1ccc(-c2ccc(C#N)cc2)cc1 — lower, 31%
- O=[N+]([O-])c1ccc(N/C(=N\c2ccccc2Br)NC2CCCc3ccccc32)c(O)c1 (stereo not drawn) — lower, 89%
- Clc1cc(Nc2ccnc3ccc(Br)cc23)ccc1Oc1ccc2ccccc2c1Cl — lower, 93%
- COc1ccc2[nH]c(C)cc(=NN=Cc3ccccc3F)c2c1 — higher, 100%
- CCCC(C)NC[C@@H](O)[C@H](Cc1ccccc1)NC(=O)c1cc(C2CCCC2)cc(N2CCCCS2(=O)=O)c1.Cl (stereo partly drawn) — higher, 99%
- O=C(NCc1cccc(F)c1)Nc1cccc(-c2cccc(-c3nc4ccccc4[nH]3)c2)c1 — lower, 27%
- CCC(C)(CC)C(=O)n1ncc2c3c(N)nc(N)nc3ccc21 — lower, 6%
- Cl.Oc1ccccc1CNCC12CC3CC(CC(C3)C1)C2 — higher, 99%
- CCCNC(=O)c1cncc(-c2ccc(CNCCCc3ccccc3)cc2)c1.O=C(O)C(F)(F)F — lower, 29%
- O=C(Nc1ccc2c(c1)CCNCC2)Nc1ccc2ccccc2c1.O=C(O)C(F)(F)F — lower, 23%
- Fc1cccc(Cl)c1-c1nc(NCCC(c2ccccc2)c2ccccc2)no1 — lower, 87%
- COc1ccc2nccc(N3CCC(NCCNCc4ccc5c(n4)NC(=O)CO5)C3)c2n1.Cl (stereo not drawn) — lower, 47%

Source: ChEMBL document CHEMBL1157539, “Thousands of chemical starting points for antimalarial lead identification” (Nature, 2010)
